PubChem BioAssay (NCATS)
“And” between values parts separate entries of the source, which are not always exact repeats. Equal values may be shown once. Records with an inconclusive call do not appear. Where a structure was tested more than once in an assay, its records may differ in their call. The source made the active and inactive calls. Unless noted, calls follow the shape of the dose curve; as a rule, active = well fitted curve in either direction with a large enough effect (not every such curve was filed as active); inconclusive = small, poorly fitted or top-dose-only effect, or another doubt; inactive = flat fitted curve, though single readings scatter.

Key:
[1] = AP1 Signaling Pathway (AID 357); conditions: ME-180 (cervical carcinoma) AP-1-bla reporter, EGF-induced, beta-lactamase ratio, 5 h;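 also: ME-180 reporter cells stimulated with EGF at its EC50 level; % is scaled to controls: 0 for no effect and ±100 for the full control effect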
How it was run: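 Cells are seeded overnight, exposed to compound titrations and an EC50 level of EGF for 5 hours at 37 °C, then loaded with CCF4 dye for 2.5 hours. Beta-lactamase activity under the AP-1 element is read as a blue/green ratio.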

[2] = biological target: Cytochrome P450 1A2 (Homo sapiens) (UniProt P05177); assay: p450-cyp1a2 (AID 410; calls by dose curve; also: potency is read from the fitted curve at half-maximal effect;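 as to activity change, negative = inhibition: -100% = full effect of reference inhibitor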); conditions: recombinant CYP1A2, luciferin-ME demethylation, luminescence; series mostly up to 57 µM
How it was run: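 Human CYP1A2 (20nM) demethylated Luciferin-ME at its Km (100uM) in 100mM KPO4. After 10 min compound preincubation, NADPH regeneration ran the reaction 60 min at room temperature. Luciferin was read by luminescence, normalized to 57 uM furafylline.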

[3] = NFAT Signaling Pathway (AID 444); conditions: Jurkat NFAT-bla M1, carbachol, beta-lactamase ratio, 5 h;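 also: carbachol stimulus at about its EC50 of 1 µM final; % is scaled to controls: 0 for no effect and ±100 for the full control effect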
How it was run: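 Jurkat cells with NFAT-driven β-lactamase reporter and co-expressed M1 receptor, stimulated with carbachol (final 1 uM, ~EC50), compound titration, 5 h at 37 °C. CCF4 loaded 1 h at RT; 460/530 nm ratio gave %activity and AC50.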

[4] = Cell Viability - BJ (AID 421; calls by dose curve;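 also: potency is read from the fitted curve at half-maximal effect; cells exposed to compound for 40 hours at 37 °C before readout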); conditions: BJ fibroblast viability, qHTS
How it was run: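 Cytotoxicity as drop in intracellular ATP (CellTiter-Glo, 20 min RT) after 40 hr compound exposure of BJ fibroblasts at 37 °C. Titrations scaled between DMSO and 100 uM tamoxifen, Hill-fitted for AC50.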

[5] = Cell Viability - Jurkat (AID 426;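 active = dose-dependent loss of cell ATP signal giving a full or clear fitted curve, ranked by lower potency value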; also: potency is read from the fitted curve at half-maximal effect); conditions: qHTS
How it was run: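 Jurkat (clone E6-1, human T-cell leukemia) cells, 5000/well in complete medium, were exposed to compound for 40 hr at 37 °C. Viability was read as intracellular ATP by CellTiter-Glo luminescence; AC50 came from Hill fits of concentration-response data.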

[6] = Cell Viability - Hek293 (AID 427;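 active = compounds whose dose-response curve shows a full or clear partial loss of cell viability, called from curve shape rather than a numeric limit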;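 also: potency is read from the fitted curve at half-maximal effect; cells exposed to compound for 40 hours at 37 °C before reading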); conditions: qHTS
How it was run: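 Luminescent ATP content (CellTiter-Glo, 20 min at room temperature) was measured after a 40 hr, 37 °C compound exposure of HEK293 cells. AC50 values came from Hill-equation fits of qHTS concentration-response data normalized to DMSO and 100 uM tamoxifen.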

[7] = Cell Viability - HepG2 (AID 433; calls by dose curve;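 also: potency is read from the fitted curve at half-maximal effect; potency for ATP loss meaning cytotoxicity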); conditions: qHTS
How it was run: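 Cytotoxicity is scored as loss of intracellular ATP in HepG2 cells exposed to compounds for 40 h. Concentration-response curves, normalized to DMSO and 100 uM tamoxifen, give AC50 values.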

[8] = Cell Viability - MRC5 (AID 434; calls by dose curve;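 also: potency is read from the fitted curve at half-maximal effect; potency reflects cytotoxicity seen as loss of intracellular ATP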); conditions: MRC5 lung fibroblast viability, qHTS
How it was run: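 MRC5 normal human lung fibroblasts, 1500 cells/well, exposed to compound for 40 hr at 37 C. Cellular ATP was read by CellTiter-Glo luminescence; data normalized to DMSO and 100 uM tamoxifen, with AC50 from Hill fits.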

[9] = Cell Viability - SK-N-SH (AID 435; calls by dose curve;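 also: potency is read from the fitted curve at half-maximal effect; compound exposure lasted 40 h at 37 °C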); conditions: SK-N-SH neuroblastoma cell viability qHTS
How it was run: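 Cells seeded at 1500 per well and incubated 5 hr at 37 °C. Compound added, then 40 hr at 37 °C. CellTiter-Glo added, 20 min at room temperature, luminescence read.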

Cytochrome P450 1A2 (Homo sapiens), sequence (P05177 whole entry, looked up): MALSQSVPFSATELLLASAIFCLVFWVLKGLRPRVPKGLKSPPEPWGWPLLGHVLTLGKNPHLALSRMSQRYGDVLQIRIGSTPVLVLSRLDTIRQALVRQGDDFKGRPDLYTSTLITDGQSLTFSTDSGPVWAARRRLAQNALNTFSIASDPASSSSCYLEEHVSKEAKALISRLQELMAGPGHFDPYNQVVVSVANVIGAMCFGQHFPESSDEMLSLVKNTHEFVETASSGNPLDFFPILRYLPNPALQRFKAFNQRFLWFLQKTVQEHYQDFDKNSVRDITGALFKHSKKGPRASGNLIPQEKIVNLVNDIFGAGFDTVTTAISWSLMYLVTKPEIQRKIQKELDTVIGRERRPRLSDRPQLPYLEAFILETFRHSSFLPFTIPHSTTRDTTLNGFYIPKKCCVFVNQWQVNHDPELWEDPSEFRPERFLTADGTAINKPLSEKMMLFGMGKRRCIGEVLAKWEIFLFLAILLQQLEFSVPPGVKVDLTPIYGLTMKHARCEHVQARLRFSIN

O=C1CCc2cc(OCCCCc3nnnn3C3CCCCC3)ccc2N1
inactive: activity change, negative = inhibition ([1]; at 17.2 µM (top of the series)) -11% | activity change, negative = inhibition ([1]; at 38 µM (top of the series)) -14.1% | Potency [2] | activity change, negative = inhibition ([3]; at 17.2 µM (top of the series)) -6.28% | activity change, negative = inhibition ([3]; at 38 µM (top of the series)) -9.05%

CC(C)(Sc1ccc(CCN(CCCCC2CCCCC2)C(=O)NC2CCCCC2)cc1)C(=O)O
inactive: Potency [2]

CCOC(=O)C1=C[C@@]2(CC)CCCN3CCc4c(n1c1ccccc41)[C@H]32
active: activity change, negative = inhibition ([1]; at 38 µM (top of the series)) 94.5% [activator]
inactive and 39.8 µM (active): Potency [2]
inactive: activity change, negative = inhibition ([3]; at 17.2 µM (top of the series)) -3.7% | activity change, negative = inhibition ([3]; at 38 µM (top of the series)) 0.129%

O=NN(CCCl)C(=O)NCCCl
inactive: activity change, negative = inhibition ([1]; at 38 µM (top of the series)) 3.21% | activity change, negative = inhibition ([3]; at 38 µM (top of the series)) -7.61%

CCCCNc1cc(C(=O)O)cc(S(N)(=O)=O)c1Oc1ccccc1
inactive: activity change, negative = inhibition ([1]; at 17.2 µM (top of the series)) 2.74% and -1.68% | activity change, negative = inhibition ([1]; at 38 µM (top of the series)) -1.83% | activity change, negative = inhibition ([3]; at 17.2 µM (top of the series)) 1.71% and -0.748% | activity change, negative = inhibition ([3]; at 38 µM (top of the series)) 7.04%

NCCc1ccc(O)c(O)c1
inactive: activity change, negative = inhibition ([1]; at 38 µM (top of the series)) 2.68% | activity change, negative = inhibition ([3]; at 38 µM (top of the series)) 11.4%

CCN(c1ccccc1)c1cc(NC)[n+](C)c(C)n1
active: Potency [2] 31.6 µM

N=c1nc(N2CCCCC2)cc(N)n1O
inactive: activity change, negative = inhibition ([1]; at 17.2 µM (top of the series)) -4.3% and 1.82% | activity change, negative = inhibition ([1]; at 38 µM (top of the series)) 2.17% | Potency [2] | activity change, negative = inhibition ([3]; at 17.2 µM (top of the series)) -4.8% | activity change, negative = inhibition ([3]; at 38 µM (top of the series)) 7.52%

CC(=O)Oc1ccccc1C(=O)O
inactive: activity change, negative = inhibition ([1]; at 38 µM (top of the series)) 8.53% | Potency [2] | Potency [4] > 92 µM | Potency [5] > 92 µM | Potency [6] > 92 µM | Potency [7] > 92 µM | Potency [8] > 92 µM | Potency [9] > 92 µM | activity change, negative = inhibition ([3]; at 38 µM (top of the series)) 2.25%

NC[C@H](O)c1ccc(O)c(O)c1
inactive: activity change, negative = inhibition ([1]; at 38 µM (top of the series)) -15.3% and -4.21% | activity change, negative = inhibition ([3]; at 38 µM (top of the series)) -7.25% and 5.9%

Cc1cn[nH]c1
inactive: activity change, negative = inhibition ([1]; at 38 µM (top of the series)) 13.5% | activity change, negative = inhibition ([3]; at 38 µM (top of the series)) -5.73%

O=c1[nH]cnc2[nH]ncc12
inactive: activity change, negative = inhibition ([1]; at 38 µM (top of the series)) 2.34% | Potency [2] | Potency [4] > 92 µM | Potency [5] > 92 µM | Potency [6] > 92 µM | Potency [7] > 92 µM | Potency [8] > 92 µM | Potency [9] > 92 µM | activity change, negative = inhibition ([3]; at 38 µM (top of the series)) 5.26%

Nc1ccc(S(=O)(=O)Nc2ccnn2-c2ccccc2)cc1
inactive: activity change, negative = inhibition ([1]; at 17.2 µM (top of the series)) 1.79% | activity change, negative = inhibition ([1]; at 38 µM (top of the series)) 4.55% | Potency [2] | activity change, negative = inhibition ([3]; at 17.2 µM (top of the series)) -4.12% | activity change, negative = inhibition ([3]; at 38 µM (top of the series)) 1.19%

COc1ccc2nc(S(=O)Cc3ncc(C)c(OC)c3C)[nH]c2c1 (centres undefined)
inactive: activity change, negative = inhibition ([1]; at 17.2 µM (top of the series)) 4.02% and -1.7% | activity change, negative = inhibition ([3]; at 17.2 µM (top of the series)) -26.1% and -10.4%

C[C@]12CCC(=O)C=C1CC[C@@H]1[C@@H]2[C@@H](O)C[C@@]2(C)[C@H]1CC[C@]2(O)C(=O)CO
inactive: activity change, negative = inhibition ([1]; at 17.2 µM (top of the series)) -3.8% | activity change, negative = inhibition ([3]; at 17.2 µM (top of the series)) 18.6%

O=c1n(CCCN2CCN(c3cccc(Cl)c3)CC2)nc2ccccn12
inactive: activity change, negative = inhibition ([1]; at 17.2 µM (top of the series)) -7.19% and -2.29% | activity change, negative = inhibition ([1]; at 38 µM (top of the series)) -2.63% | Potency [2] | activity change, negative = inhibition ([3]; at 17.2 µM (top of the series)) -9.78% | activity change, negative = inhibition ([3]; at 38 µM (top of the series)) -3.74%

NS(=O)(=O)c1cc2c(cc1Cl)NC=NS2(=O)=O
inactive: activity change, negative = inhibition ([1]; at 17.2 µM (top of the series)) 10.4% and 2.47% | activity change, negative = inhibition ([1]; at 38 µM (top of the series)) -2.75% | Potency [4] > 92 µM | Potency [5] > 92 µM | Potency [6] > 92 µM | Potency [7] > 92 µM | Potency [8] > 92 µM | Potency [9] > 92 µM | activity change, negative = inhibition ([3]; at 17.2 µM (top of the series)) -2.56% and 9.37% | activity change, negative = inhibition ([3]; at 38 µM (top of the series)) 8.02%

Cc1cc2c(C(C)C)c(O)c(O)c(C=O)c2c(O)c1-c1c(C)cc2c(C(C)C)c(O)c(O)c(C=O)c2c1O
active: Potency [2] 15.8 µM | activity change, negative = inhibition ([3]; at 17.2 µM (top of the series)) -68.3%

Cc1[nH]c(=O)c(C#N)cc1-c1ccncc1
inactive: activity change, negative = inhibition ([1]; at 17.2 µM (top of the series)) 8.13% | activity change, negative = inhibition ([1]; at 38 µM (top of the series)) -0.284% | activity change, negative = inhibition ([3]; at 17.2 µM (top of the series)) -20.1% | activity change, negative = inhibition ([3]; at 38 µM (top of the series)) -0.614%

Cn1cnc([N+](=O)[O-])c1Sc1ncnc2nc[nH]c12
inactive: activity change, negative = inhibition ([1]; at 38 µM (top of the series)) 8.24% | Potency [4] > 92 µM | Potency [8] > 92 µM | activity change, negative = inhibition ([3]; at 17.2 µM (top of the series)) 13.3% | activity change, negative = inhibition ([3]; at 38 µM (top of the series)) 19.1%
active: Potency [5] 0.384 µM | Potency [6] 2.04 µM | Potency [9] 0.529 µM
